These results are taken from the supplement of paper PMC10338343.

The subject of the test is MIWI (PIWIL1) piRISC loaded with L1MC piRNA (30 nt). Description: pre-steady-state target cleavage rate (min^-1); MIWI and MILI are mouse PIWI proteins and EfPiwi is from a freshwater sponge; tags in brackets are library labels; higher = faster piRNA-guided slicing of the target. The note with it: guide: L1MC piRNA 5'p-UAACUAAAUACUAUGCAAGCUGUAGGUCCU
The gist of the method:
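Cleave-'n-Seq reactions paired 0.1 nM transcribed, DNA-blocked target RNA library with 1 nM active affinity-purified piRISC holding one synthetic guide, plus or minus 500 nM GTSF1 partner protein, in HEPES–potassium acetate buffer at 33 °C for 0–8 or 0–960 min. After sequencing of uncleaved targets and normalisation to depth and weakly complementary targets, the pre-steady-state cleavage rate was taken from a burst-and-steady-state fit. Three trials were pooled, and k3 was capped at 0.0001 min^-1.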

The mark [1] stands for this setting: auxiliary factor: 500 nM mouse GTSF1.
[2] abbreviates: auxiliary factor: none (no GTSF1).

± gives the standard deviation. The full ranking holds about 8,200 sequences; the median of “pre-steady-state target cleavage rate” is about 0.024, and the highest 2% start at about 1.3. The entries come from a sample that favours the highest values as a whole.

Regarding UCGACCUACUGCUUGCAUAGUAUUUACUUA, the “pre-steady-state target cleavage rate” value under setting [1] amounted to 0.278 ± 0.017 and the “pre-steady-state target cleavage rate” value under setting [2] is 0.0322 ± 0.0038.
For AGGACCAACAGCUUGCAUUGUAUUUAGUUA, the “pre-steady-state target cleavage rate” value runs as follows: under setting [1], 0.923 ± 0.044; under setting [2], 0.0356 ± 0.0086.
Regarding UCCUGGAACAGCUUGCAUAGAUUUUAGUAA, under setting [1], the “pre-steady-state target cleavage rate” value was 0.0419 ± 0.015.
On to UCCUGCUUGUGCUUGCAUAGUAUUUACAAA, for which the “pre-steady-state target cleavage rate” value under setting [1] was determined as 0.0637 ± 0.014 and the “pre-steady-state target cleavage rate” value under setting [2] is 0.00366 ± 0.0024.
For UGGACCAUCAGCUUGCAUAGUAUUUAGUAA the same measures were 1.05 ± 0.053 and 0.0577 ± 0.013.
In the case of AGGACCUACAGCAAGCAUAGUAUUUAGUUA, the “pre-steady-state target cleavage rate” value came out at 1.2 ± 0.069 under setting [1] and 0.0105 ± 0.0035 under setting [2].
For UCCUGGAACAGCUUCAUAGUAUUUAGUUA the same measures were 0.95 ± 0.051 and 0.00772 ± 0.0027.
For UCCUCGUUCAGCUUGCAUAGUAUUUAGUUA the same measures were 1.4 ± 0.041 and 0.0653 ± 0.014.
For AGGACCUACCAGCUUGCAUAGUAUUUAGUUA the same measures were 1.17 ± 0.069 and 0.0704 ± 0.014.
Take UCCAUCUACAGCUUGCAUAGUAUUUAGUUA: the “pre-steady-state target cleavage rate” value reads like this: under setting [1], 0.731 ± 0.031; under setting [2], 0.0538 ± 0.0076.
For UCCUGGAUGUGCUUGCAAAGUAUUUUGUUA the same measures were 0.0495 ± 0.008 and 0.0109 ± 0.0032.
UCCACCUACAGCUUGCAUAGUAUUUAGGUUA: the “pre-steady-state target cleavage rate” value is 0.409 ± 0.062 under setting [1] and 0.0153 ± 0.0045 under setting [2].
As to UGGCACCUACAGCUUGCAUAGUAUUUAGUUA, the “pre-steady-state target cleavage rate” value under setting [1] is 2.2 ± 0.89.
UCCUGGAACAGCUUGCUUAGUAAUUAGUUA: the “pre-steady-state target cleavage rate” value was 0.485 ± 0.041 under setting [1] and 0.0141 ± 0.0051 under setting [2].
For AGGACCUACAGCAUUGCAUAGUAUUUAGUUA the same measures were 1.28 ± 0.12 and 0.0689 ± 0.014.
In the same order, the values of UCCUGGAACAGGUAGCAUAGUAUUUAGUUA are 0.266 ± 0.026 and 0.00407 ± 0.0017.
In the same order, the values of UCGUGCUACAGCUUGCAUAGUAUUUAGUUA are 1.38 ± 0.059 and 0.0704 ± 0.012.
For UGGACCUACAGCUUGCAUAGUAUUAGUUA, the “pre-steady-state target cleavage rate” value is, setting by setting: under setting [1], 0.172 ± 0.032; under setting [2], 0.00299 ± 0.0019.
In the same order, the values of UCCUGGAACAGCUUGCAUAGUAUCUAGUUA are 0.508 ± 0.045 and 0.0563 ± 0.011.
On to UCCUGGAACAGCUUGCAUAGCUAUUUAGUUA, for which, under setting [1], the “pre-steady-state target cleavage rate” value is 0.0102 ± 0.0047.
With UCCUGGUUCAGCUUGCAUAGUAUUUAGUUA, the “pre-steady-state target cleavage rate” value is, setting by setting: under setting [1], 0.972 ± 0.042; under setting [2], 0.0721 ± 0.016.
Take UGGACCUACAGGAUGCAUAGUAUUUACAAA: under setting [1], the “pre-steady-state target cleavage rate” value worked out at 0.216 ± 0.039.
Consider UCGACCUACAGCUUGCGAUAGUAUUUAGUUA, for which the “pre-steady-state target cleavage rate” value under setting [1] was determined as 0.0797 ± 0.02.
In the case of UCCUCCUACGCUUGCAUAGUAUUUAGUUA, the “pre-steady-state target cleavage rate” value under setting [1] is 1.24 ± 0.045 and the “pre-steady-state target cleavage rate” value under setting [2] came out at 0.0478 ± 0.0094.
For UGGACCUACAGCGUGCAUAGUAUUUAGUUA the same measures were 1.43 ± 0.065 and 0.0647 ± 0.013.
For AUGGACCUACAGCUUGCAUAGUAUUUAGUUA the same measures were 1.34 ± 0.088 and 0.0872 ± 0.018.
In the same order, the values of UCCACCUACAGGUUGCAAAGUAUUUAGUUA are 1 ± 0.04 and 0.0166 ± 0.0038.
Consider AGCACCUACAGCUUGCAUAGUAUUUACUUA, for which the “pre-steady-state target cleavage rate” value under setting [1] came out at 1.4 ± 0.24.
Consider UCCUGGAACAGCUUGGUAAGUAUUUAGUUA, for which the “pre-steady-state target cleavage rate” value under setting [1] worked out at 0.00797 ± 0.0031.
On the same count and under the same terms, then UCCUCCUACAGCUUGCUAGUAUUUAGUUA, with 0.0615 ± 0.017.
Take UCCUGGAUGUCGAUGCUUAGUAUUUUGUUA: the “pre-steady-state target cleavage rate” value under setting [1] was less than 0.0001.
For UGGACCUACAGCUUGCUUAGUAUUAAGUUA, the “pre-steady-state target cleavage rate” value was determined as 0.454 ± 0.041 under setting [1] and 0.012 ± 0.0028 under setting [2].
Regarding UCCUGCUACACCAUGCAUAGUAUUUAGUUA, the “pre-steady-state target cleavage rate” value under setting [1] was found to be 0.783 ± 0.035 and the “pre-steady-state target cleavage rate” value under setting [2] amounted to 0.00793 ± 0.002.
In the same order, the values of UCGACCUACUAGCUUGCAUAGUAUUUAGUUA are 0.784 ± 0.042 and 0.0512 ± 0.01.
For UCCUACUACAGCUUGCAUAGUAUUUAGUUA the same measures were 0.886 ± 0.036 and 0.057 ± 0.0085.
On to UCCUCCUACACCUUGCAUAGAAUUUAGUUA, for which the “pre-steady-state target cleavage rate” value reads like this: under setting [1], 0.341 ± 0.082; under setting [2], 0.00682 ± 0.0023.
In the same order, the values of UCCUGGAUGUGCUUGCAUUGUAUUUAGAUA are 0.0181 ± 0.0038 and 0.0063 ± 0.0025.
As for UCGACGAUCAGCUUGCAUAGUAUUUAGAAA, the “pre-steady-state target cleavage rate” value under setting [1] came to 0.494 ± 0.05 and the “pre-steady-state target cleavage rate” value under setting [2] stood at 0.0104 ± 0.0033.
For UCGACGCUACAGCUUGCAUAGUAUUUAGUUA the same measures were 1.27 ± 0.063 and 0.094 ± 0.022.
For AGGACCUACAGCUUGCAUAGUAGUUUAGUUA, the “pre-steady-state target cleavage rate” value stood at 0.47 ± 0.036 under setting [1] and 0.0209 ± 0.006 under setting [2].
In the same order, the values of UCCUGGAACAGCUUGCAUAAUAUUUAGUUA are 0.559 ± 0.045 and 0.0418 ± 0.0079.
Take UCCUGCUACAGCUUGCCUAGUAUUUAGUUA: the “pre-steady-state target cleavage rate” value under setting [1] turned out to be 0.886 ± 0.057 and the “pre-steady-state target cleavage rate” value under setting [2] is 0.0207 ± 0.0037.
In the same order, the values of UCGAGCUACAGCUUGCAUAGUAUUUAGUUA are 1.41 ± 0.062 and 0.0832 ± 0.014.
In the same order, the values of AGGACCUACAGCUUGCAUAGAAUUUUGUUA are 0.501 ± 0.047 and 0.0183 ± 0.0047.
In the same order, the values of UCCUGCAACAGCUUGCUUAGUAUUUAGUUA are 1.4 ± 0.097 and 0.0478 ± 0.013.
ACCUCCUACAGCUUGCAUAGUAUUUAGAAA: the “pre-steady-state target cleavage rate” value under setting [1] came out at 0.54 ± 0.061 and the “pre-steady-state target cleavage rate” value under setting [2] was 0.00602 ± 0.0029.
With UCCACCUACAGCUUGCAUAGUAUAUACAAA, the “pre-steady-state target cleavage rate” value under setting [1] is 0.413 ± 0.089.
As to UCCUCCUACAGCUUGGAUAGUAUUUAGAUA, the “pre-steady-state target cleavage rate” value is 0.372 ± 0.039 under setting [1] and 0.00865 ± 0.0019 under setting [2].
As to UGGACCUACAGCUUCAUAGUAUUUAGUUA, the “pre-steady-state target cleavage rate” value was determined as 1.36 ± 0.077 under setting [1] and 0.0221 ± 0.0047 under setting [2].
For UCCUCCUCCAGCUUGCAUAGUAUUUAGUUA the same measures were 1.12 ± 0.027 and 0.0546 ± 0.0092.
For UCCACCUACACCUUGCAUAGUUUUUAGUUA the same measures were 0.249 ± 0.032 and 0.0171 ± 0.0033.
In the same order, the values of UGCACCUACAGCUUGCAUAGUAUUUUGUUA are 0.852 ± 0.083 and 0.0692 ± 0.015.
On to UCCUCUUACAGCUUGCAUAGUAUUUAGUUA, for which the “pre-steady-state target cleavage rate” value is 1.62 ± 0.055 under setting [1] and 0.061 ± 0.0099 under setting [2].
With AGGACCUACAGCUAGCAUAGUAUUUAGUUA, the “pre-steady-state target cleavage rate” value under setting [1] stood at 1.16 ± 0.061 and the “pre-steady-state target cleavage rate” value under setting [2] worked out at 0.0412 ± 0.0085.
In the same order, the values of UCGACCUACACUUGCAUAGUAUUUAGUUA are 1.09 ± 0.045 and 0.0331 ± 0.0076.
With UCCUGGAUGAGCUUGCAAAGUAUUAAGUUA, the “pre-steady-state target cleavage rate” value is, setting by setting: under setting [1], 0.331 ± 0.035; under setting [2], 0.00974 ± 0.0037.
For AGGACCUACAGCUAGGAUAGUAUUUAGUUA the same measures were 1.09 ± 0.06 and 0.0102 ± 0.0018.
Take UCCUCCUACAGCUUGCAUAGUAAUUAGAUA: the “pre-steady-state target cleavage rate” value runs as follows: under setting [1], 0.297 ± 0.047; under setting [2], 0.00556 ± 0.0028.
For the sequence UCGACCUACAGCUUGCAUAGAUUUUAGUAA, the “pre-steady-state target cleavage rate” value under setting [1] was 0.124 ± 0.023.
Still for that read-out and setting: then AGGACCUACAGCAACCAUAGUAUUUAGUUA, with 0.426 ± 0.039.
Turning to UCCUGGAUGUGCUUGCAUAGUAUUUACAUA, the “pre-steady-state target cleavage rate” value came out at 0.08 ± 0.017 under setting [1] and 0.0058 ± 0.0031 under setting [2].
For AGGACCUACAGCUUGCAUACUUUUUAGUUA the same measures were 0.0575 ± 0.011 and 0.00783 ± 0.0023.
In the same order, the values of UCCUCCUACAGCUUGCGUAGUAUUUAGUUA are 1.55 ± 0.078 and 0.0225 ± 0.0064.
For UGGACCUACAGCUUAGCAUAGUAUUUAGUUA the same measures were 1.45 ± 0.08 and 0.0281 ± 0.0051.
